# High-throughput results: PubChem, National Center for Advancing Translational Sciences (NCATS)
# Sampled rows, rich in hits. Any-hit rate of the full collection: about 19%.
# DT40 TDP1 CPT = growth inhibition of DT40 Tdp1-/-;hTDP1 cells with camptothecin (screen for TDP1 inhibitors) | chicken DT40 Tdp1-/-;hTDP1 cells + 20 nM CPT, ATP luminescence, 48 h | Potency, µM (top dose mostly 46.2 µM), inactives show top-dose activity change, negative = growth inhibition, actives largely listed as inhibitors | hit rate 12% among 420,000 | AID 686979; further: nearly all actives have a fitted effect of over 55% in size
#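 Cell growth measured by CellTiter-Glo luminescence after a minimum 48 h, 37 C compound exposure with 20 nM CPT in Tdp1-knockout DT40 cells stably expressing hTDP1, seeded 400/well; qHTS titration format.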
# TDP1 block = blocks human tyrosyl-DNA phosphodiesterase 1 | Q9NUW8 | hit rate 0.28% among 350,000 | Potency, µM (series often up to 130 µM), for the others: top-dose activity change, negative = inhibition, usual class: inhibitors | recombinant TDP1, AlphaScreen DNA substrate cleavage; further: nearly all actives have a fitted effect of over 40% in size
# Target sequence (Q9NUW8 whole entry, looked up): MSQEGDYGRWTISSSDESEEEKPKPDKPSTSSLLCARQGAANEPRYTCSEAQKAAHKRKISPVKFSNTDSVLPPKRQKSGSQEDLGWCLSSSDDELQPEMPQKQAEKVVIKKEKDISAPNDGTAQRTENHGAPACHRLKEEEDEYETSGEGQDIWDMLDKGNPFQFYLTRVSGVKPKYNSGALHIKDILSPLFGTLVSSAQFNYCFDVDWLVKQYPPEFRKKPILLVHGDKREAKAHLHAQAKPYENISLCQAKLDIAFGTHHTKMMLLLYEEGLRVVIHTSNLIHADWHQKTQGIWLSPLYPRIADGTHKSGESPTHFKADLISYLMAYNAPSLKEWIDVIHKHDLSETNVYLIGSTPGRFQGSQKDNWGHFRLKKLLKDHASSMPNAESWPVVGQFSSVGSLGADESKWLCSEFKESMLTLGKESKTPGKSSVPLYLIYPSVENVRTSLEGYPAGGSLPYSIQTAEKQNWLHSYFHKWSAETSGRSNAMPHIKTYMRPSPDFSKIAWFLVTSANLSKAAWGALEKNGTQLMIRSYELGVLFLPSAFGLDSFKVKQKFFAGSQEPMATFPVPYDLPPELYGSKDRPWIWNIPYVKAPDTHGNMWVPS
#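 Enzyme-compound mixtures sat 15 min at room temperature, followed by a 5 min reaction with 15 nM final substrate and 10 min with AlphaScreen beads. Recombinant human Tdp1 was used at 1 nM final.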
# DT40 TDP1 no CPT = qHTS for Inhibitors of human tyrosyl-DNA phosphodiesterase 1 (TDP1): qHTS in cells in absence of CPT; Potency, µM (series often up to 46.2 µM), inactives show top-dose activity change, negative = growth inhibition, usual class: inhibitors; hit rate 15% among 420,000; DT40 Tdp1-/- hTDP1 cells, no CPT, ATP luminescence, 48 h; further: nearly all actives have a fitted effect of over 55% in size
#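 Growth kinetics read by CellTiter-Glo luminescence after ≥48 hr at 37 °C. Cells: DT40 Tdp1-/- stably carrying human TDP1, 400 per well, compound exposure in the absence of CPT (DMSO vehicle).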
# VP16 counter = counter-screen for ROR gamma inhibitors: Gal4-VP16 reporter; Drosophila S2 Gal4-VP16 UAS-luciferase, luminescence, 20 h; Potency, µM (doses to about 53.6 µM), inactives show top-dose activity, negative = inhibition, most hits filed as inhibitors; hit rate 3.5% among 310,000; AID 2546;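 further: Gal4-VP16 expression switched on by copper sulfate through the metallothionein promoter; nearly all actives have a fitted effect of over 50% in size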
# RORg inh = ROR gamma (mouse) transcription inhibition. Drosophila S2 Gal4-RORgamma UAS-luciferase reporter, 20 h. hit rate 5.4% among 310,000. Potency, µM (titrated, usually from 53.6 µM), for inactives: at the highest dose activity change, negative = inhibition, usual class: inhibitors; further: nearly all actives have a fitted effect of over 60% in size
#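 Using a luciferase readout, inhibitors were identified by reduced reporter activity in Drosophila cells coexpressing a copper-inducible Gal4–ROR gamma fusion and UAS-driven Photinus luciferase, incubated 20 hr after 700 uM copper sulfate.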
# Active calls of the source: *; ? = inconclusive; / = not tested or not shown; ! = repeats disagree; [ ] = another dose, or the depositor's remark. The call rests on the fitted dose curve; in most records, active means well fitted curve in the direction sought with a large enough effect; inconclusive means small, poorly fitted or top-dose-only effect, or another doubt; inactive means no such curve, though single readings can be large; an effect the other way counts as inactive or inconclusive. On the % scale 0 is the no-effect control and ±100 the full control effect; potency means the concentration at half of the fitted maximal effect.
SMILES,DT40 TDP1 CPT,TDP1 block,DT40 TDP1 no CPT,VP16 counter,RORg inh
CCCCN1c2cc(C)c(O)cc2C(C(=O)OCC)C1C (stereo not given),-20.7%,4.7%,-13.3%,2.4%,-21.7%
Cc1ccccc1NC(=O)Cn1c(=O)n(CCCCCC(=O)NCc2ccccc2Cl)c(=O)c2sccc21,?,-0.9%,?,/,/
COCCNC(=S)Nc1ccc([N+](=O)[O-])cc1C,-4.8%,2.5%,11.9%,?,?
CC1CCCCC1NC(=O)CCCn1c(=S)[nH]c2ccsc2c1=O (stereo not given),-0.3%,6.5%,0.9%,?,17.8µM*
CCC1=Nc2cc(C(=O)NC(C)c3ccccc3)ccc2Sc2ccc(Cl)cc21 (stereo not given),16.4µM*,7.5%,?,/,/
CCOC(=O)C1C(c2ccccc2)NC(=S)NC1(C)O (stereo not given),11.9%,0.0%,0.5%,-9.0%,?
COc1cc(/C=C2\SC(=S)N(NC(=O)c3ccc(O)cc3)C2=O)ccc1O,-3.0%,/,-13.5%,?,11.2µM*
Cc1ccsc1C1NC(=O)c2ccccc2N1 (stereo not given),?,-5.8%,?,9.6%,27.3%
O=C(c1cc(COc2ccc(F)cc2Cl)on1)N1CC2C[C@@H]3CC1C[C@H](C2)C3,1.3µM*,0.3%,?,?,-29.4%
Cc1ccc(C)c(N2CCN(CCCNc3ncnc4onc(-c5ccc(Cl)cc5)c34)CC2)c1,?,-5.3%,16.4µM*,/,/
COc1ccc(CCNS(=O)(=O)c2cccc(C(=O)O)c2)cc1OC,20.6µM*,-3.8%,16.4µM*,-3.2%,-6.9%
COc1cccc(-c2cc3nc(-c4ccccc4)cc(=O)n3[nH]2)c1,2.59µM*,/,2.59µM*,13.3%,-26.8%
O=C1COc2ccc(C(=O)/C=C/c3ccccc3)cc2N1,5.17µM*,0.0%,5.17µM*,2.6%,-38.4%
Cc1nn(Cc2cccc(F)c2)c(C)c1NC(=O)c1ccc(COc2ccccc2Cl)cc1,14.6µM*,2.9%,?,?,29.3%
Cn1c(=O)[nH]c(=O)c2c1nc(N1CCN(Cc3ccccc3)CC1)n2CCCc1ccccc1,11.6µM*,7.7%,16.4µM*,-8.9%,-38.6%
C/C(CC(=O)Nc1ccc(N(C)C)cc1)=N\NC(=O)c1ccc(Cl)cc1Cl,-24.6%,/,-5.3%,-10.9%,11.2µM*
Cc1ccc(S(=O)(=O)NC(Cc2c[nH]c3ccccc23)C(=O)O)cc1 (stereo not given),-6.7%,/,-7.9%,/,/
O=c1c2ccccc2ncn1Cc1ccccc1,17.8%,5.9%,9.0%,-12.3%,14.6%
Nc1nc(Nc2ccccc2F)sc1C(=O)c1ccc(Cl)cc1,?,8.4%,?,/,/
CC[C@H](C)/C=C/C1=CC2=C(Cl)C(=O)[C@@]3(C)OC(=O)C(C(=O)[C@H](C)[C@@H](C)O)=C3C2=CO1,?,/,18.4µM*,/,/
Cc1ccc(F)cc1NC(=O)CSc1n[nH]c(N)n1,-0.2%,0.0%,1.1%,/,/
NS(=O)(=O)c1cc(C(=O)OCC(=O)Nc2ccccc2[N+](=O)[O-])ccc1Cl,6.1%,2.7%,1.2%,7.4%,-11.6%
C=CCn1c(SCC(=O)c2cc(C)n(C(C)COC)c2C)nc2sc(C)c(C)c2c1=O (stereo not given),?,8.7%,18.4µM*,8.3%,?
CCOc1ccc(C(=O)/C=C/c2ccc(SC)cc2)cc1,?,-5.9%,?,1.8%,?
O=C(NCc1ccc(-c2csnn2)cc1)C1CC1,-2.5%,/,-8.1%,-5.3%,-0.6%
SMILES,DT40 TDP1 CPT,TDP1 block,DT40 TDP1 no CPT,VP16 counter,RORg inh
N#C/C(=N\Nc1ccccc1[N+](=O)[O-])C(=N)N1CCCCC1,5.8µM*,2.6%,5.8µM*,-19.2%,?
CCCCN(CCCC)C(=O)c1c[nH]c2ccc(S(=O)(=O)Nc3cccc(Cl)c3C)cc2c1=O,-22.8%,31.6µM*,-12.1%,/,/
COC(=O)N/N=C/c1c(C)c(C(=O)c2ccc(F)cc2)n2ccccc12,?,0.6%,?,-10.9%,0.2%
CCOC(=O)c1[nH]c(C)c(C(=O)Nc2cccc(Cl)c2C)c1C,10.3µM*,2.9%,16.4µM*,9.4%,10.0%
CCCC(=O)Nc1ccc(C(=O)N/N=C/c2ccc([N+](=O)[O-])o2)cc1,14.6µM*,3.5%,9.2µM*,?,-39.1%
CC1(C)S[C@@H]2[C@H](NC(=O)C(C(=O)Oc3ccc4c(c3)CCC4)c3ccccc3)C(=O)N2[C@H]1C(=O)O (stereo not given in full),-5.5%,/,-7.2%,/,/
CCc1ccc(S(=O)(=O)c2nnn3c2nc(NCCC(C)C)c2cc(Cl)ccc23)cc1,?,1.0%,20.6µM*,/,/
CCOc1ccc(S(=O)(=O)Nc2cc(OC)ccc2OC)cc1,0.366µM*,6.5%,0.326µM*,-3.7%,10.0%
CCOc1cc(NC(=S)NCCOC)c(OCC)cc1NC(=O)c1cccs1,14.8%,3.6%,-14.0%,?,14.1µM*
CC1(COS(N)(=O)=O)CCCCC1,0.461µM*,/,-19.2%,1.7%,?
COC/C=C/C1=CC2=CC(=O)C(C)(OC(=O)c3cnc4ccccc4n3)C(=O)C2=CN1CC1CC1 (stereo not given),-21.5%,12.8%[12.3 µM],?,/,/
CCC(C)(C)NC(=O)CN(C(=O)CCC(=O)Nc1nccs1)c1ccccc1C,8.9%,3.7%,-17.8%,4.7%,?
CC(C)(C)OC(=O)NCCCC1=CC2=CC(=O)C(C)(OC(=O)c3cccs3)C(=O)C2=CO1 (stereo not given),/,-5.0%,/,-10.7%,-24.6%
CCn1ccc(=N)cc1,-18.4%,-9.5%,4.3%,15.8µM*,4.6%
O=C(Nc1ccc(Cl)c(Cl)c1)Nc1nnc(-c2ccncc2)s1,3.26µM*,/,3.66µM*,-15.1%,33.8%[10 µM]
Cc1ccc(-c2cn(-c3cccc(Cl)c3)c(S(=O)(=O)CC(=O)Nc3ccccc3F)n2)cc1,?,8.8%,?,/,/
COc1ccc(-c2nc3n(n2)C(c2ccccc2Cl)C(C(N)=O)=C(C)N3)cc1 (stereo not given),8.7%,2.5%,19.9%,4.1%,28.6%
CC(=O)c1ccc(NC(=O)CSCC(=O)Nc2ccc3ccccc3c2)cc1,7.3%,0.0%,?,-2.6%,26.9%
